From PubChem BioAssay (NCATS) come the findings set out here.

Records with an inconclusive call do not appear. Active and inactive are the calls of the source. Unless noted, the call rests on the fitted dose curve; in most records, active means well fitted curve in the direction sought with a large enough effect; inconclusive means small, poorly fitted or top-dose-only effect, or another doubt; inactive means no such curve, though single readings can be large; an effect the other way counts as inactive or inconclusive. Where a SMILES comes first, the peptide text is derived from it. [ ]: non-standard residue; d: D form. pGlu = O=C1CC[C@@H](C(=O)O)N1

Assay [1] is described as follows: qHTS profiling of the MIPE4 collection as inhibitors of Plasmodium falciparum (DD2) proliferation (AID 743345; call rule not given here). The conditions noted are these: P. falciparum Dd2 in erythrocytes, SYBR Green DNA, 72 h; at 28.5 µM (top of the series). The method, boiled down: (§1)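 Parasite DNA was quantified by SYBR Green I fluorescence (ex 485, em 535 nm) after overnight lysis in saponin/Triton buffer at room temperature. Cultures at 0.3% parasitemia and 2.5% hematocrit were first exposed to compound for 72 h at 37 C; signals were normalised to artemisinin (0.29 uM) and vehicle wells.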

The nature of assay [2]: qHTS profiling of the MIPE4 collection as inhibitors of Plasmodium falciparum (DD2) proliferation (Rep 2) (AID 743346; call rule not given here). Particulars: P. falciparum Dd2 in erythrocytes, SYBR Green DNA, 72 h; at 28.5 µM (top of the series). A digest of the protocol: as §1
In general terms: Quantitative high-throughput screening tests each substance at several concentrations.

A short description of assay [3]: qHTS profiling of the MIPE4 collection as inhibitors of Plasmodium falciparum (HB3) proliferation (AID 743347; call rule not given here;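 further: plate controls were DMSO vehicle wells for no effect and artemisinin wells for full effect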). Particulars: P. falciparum HB3 in erythrocytes, SYBR Green DNA, 72 h; at 28.5 µM (top of the series). The method, boiled down:
as §1

A short description of assay [4]: qHTS assay to identify small molecule inhibitors of chordoma cells - UCH-1 (AID 1259355). Further: on the % scale 0 is the no-effect control and ±100 the full control effect; nearly all actives have a fitted effect of over 55% in size. A digest of the protocol:
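A 48hr growth-inhibition format: each drug tested at 15 concentrations together with added auranofin, camptothecin, doxorubicin, rubitecan and topotecan, with cell viability quantified as CellTiter-Glo luminescence.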

Assay [5] is described as follows: P-glycoprotein substrates identified in KB-8-5-11 adenocarcinoma cell line, qHTS therapeutic library screen (AID 1346987). Further: nearly all actives have a fitted effect of over 65% in size. Further: potency means the concentration at half of the fitted maximal effect. The conditions noted are these: outcome: dose series up to 44.5 µM unless noted. A digest of the protocol: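 Compounds are pinned in dose-response onto KB-8-5-11 cells (500 cells/well, colchicine-free medium) and left 72 h at 37 degree C. CellTiter-Glo luminescence then yields AC50 values.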

Assay [6] in a line: qHTS assay to identify small molecule inhibitors of chordoma cells - UCH-2 (AID 1259356). Further: on the % scale 0 is the no-effect control and ±100 the full control effect.
A short description of assay [7]: NS1 protein of Zika virus - qHTS assay to identify small molecule inhibitors in human HEK 293 cells (AID 1347053).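 Further: plate controls were infected untreated cells for no effect and uninfected cells for full effect; nearly all actives have a fitted effect of over 55% in size.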 A digest of the protocol: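 TR-FRET signal from two anti-ZIKV NS1 antibodies quantified NS1 in HEK 293 cells 24 h after MR766 infection at MOI = 0.5; compounds were added 1 h before virus. Uninfected cells and infected cells defined the NS1 normalization range.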

Assay [8] is described as follows: qHTS of pediatric cancer cell lines to identify multiple opportunities for drug repurposing: Primary screen for TC32 cells (AID 1347089). Further: on the % scale 0 is the no-effect control and ±100 the full control effect; nearly all actives have a fitted effect of over 60% in size. The method, boiled down:
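Measured quantity: luminescence from CellTiter-Glo, reflecting metabolically active TC32 cells following 48 h of compound. Curves came straight from multi-point titrations, with 8 or 11 points in primary and 11 in confirmatory screening.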

The nature of assay [9]: qHTS of pediatric cancer cell lines to identify multiple opportunities for drug repurposing: Primary screen for DAOY cells (AID 1347090).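 Further: plate controls were DMSO for no effect and bortezomib for full effect; nearly all actives have a fitted effect of over 55% in size.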 A digest of the protocol:
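Eight- or eleven-point concentration series, 48 h treatment at 37 degrees C in growth media; readout CellTiter-Glo luminescence. Potency and efficacy were taken from the concentration-response curves.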

Assay [10] in a line: qHTS of pediatric cancer cell lines to identify multiple opportunities for drug repurposing: Primary screen for SK-N-MC cells (AID 1347093).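 Further: plate controls were DMSO neutral control for no effect and bortezomib for full effect.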 The method, boiled down:
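Metabolically active cells were quantified by ATP-dependent luminescence (CellTiter-Glo, 15 min at room temperature) following 48 h treatment. Cells had been plated at 500-1,000 per well and settled for 5 h beforehand.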

Assay [11] can be described thus: qHTS of pediatric cancer cell lines to identify multiple opportunities for drug repurposing: Primary screen for BT-37 cells (AID 1347094).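 Further: plate controls were DMSO for no effect and bortezomib for full effect.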 The method, boiled down: (§2)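 Luminescence from CellTiter-Glo served as readout of metabolically active cells after 48 h compound exposure. Titrations: MIPE 11-point, from 0.78 nM; NPC 8-point, from 0.59 nM (final). Concentration-response curves came straight from the primary screen.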

Assay [12] is described as follows: qHTS of pediatric cancer cell lines to identify multiple opportunities for drug repurposing: Primary screen for NB-EBc1 cells (AID 1347095).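 Further: plate controls were DMSO neutral control for no effect and bortezomib for full effect.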 The method, boiled down:
as §2

Assay [13] is described as follows: qHTS of pediatric cancer cell lines to identify multiple opportunities for drug repurposing: Primary screen for U-2 OS cells (AID 1347096).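 Further: plate controls were DMSO wells for no effect and bortezomib positive control wells for full effect; nearly all actives have a fitted effect of over 50% in size.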 A digest of the protocol:
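Cells (500-1,000/well) in growth media were settled 5 h at 37 degrees C, then given compounds for 48 h. Viability was read as CellTiter-Glo luminescence. Primary runs used MIPE at 11 points (0.78 nM-46 µM) and NPC at 8 points (0.59 nM-46 µM); follow-ups used 11 points.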

Assay [14] is described as follows: qHTS of pediatric cancer cell lines to identify multiple opportunities for drug repurposing: Primary screen for A673 cells (AID 1347092). Further: on the % scale 0 is the no-effect control and ±100 the full control effect; nearly all actives have a fitted effect of over 45% in size. The method, boiled down:
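Cells are plated, rested 5 h, dosed by pintool, incubated 48 h, then lysed with CellTiter-Glo and read by luminescence. DMSO is the neutral control; bortezomib at 2.3 uM final is the positive control.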

On to `O=C(O)[C@H]1C(=CCO)O[C@H]2CC(=O)N12`, for which, in [1], the parasite growth remaining, % of DMSO control (lower = more inhibition) was determined as 103%. In addition, the parasite growth, % of control (lower = inhibition) in assay [2] amounted to 115%. The molecule further returned a growth, % of control in [3] of 93.1%. Moreover, the Potency entry in assay [4] and in [5] was “inactive” each time.
Regarding `CC(=O)[C@H]1CC[C@H]2[C@@H]3C=CC4=CC(=O)CC[C@@]4(C)[C@H]3CC[C@]12C`, the parasite growth remaining, % of DMSO control (lower = more inhibition) in assay [1] was determined as 96.9%. In addition, the parasite growth, % of control (lower = inhibition) in assay [2] is 165%. The growth, % of control in [3] stood at 95.1%. Besides, the Potency entry in assay [4] and in [6] was “inactive” in each case.
In the case of `Cn1c(=O)c2c(ncn2CCOC(=O)C(C)(C)Oc2ccc(Cl)cc2)n(C)c1=O`, in assay [4], the Potency result is “inactive”. In addition, in [5], the Potency is 18.4 µM (active).
For `CCOC(=O)c1cc(-c2ccccc2)nc2ccc(C)cc12`, the Potency result in assay [4] and in [5] was “inactive” in each case.
On to `CC(C)CCC[C@@H](C)[C@H]1CC[C@H]2[C@@H]3CC[C@@H]4C[C@H](O)CC[C@]4(C)[C@H]3CC[C@]12C`, for which the Potency entry in assay [4] and in assay [5] was “inactive” throughout.
`O=C(O)Cc1nn(Cc2ccc(Br)cc2F)c(=O)c2ccccc12`: the Potency entry in assay [4] and in assay [5] was “inactive” each time.
Take `N=C(N)n1cccn1`: the Potency result in assay [4] and in [5] was “inactive” in each case.
For the molecule `CN[C@H](CC(C)C)C(=O)N[C@H]1C(=O)N[C@@H](CC(N)=O)C(=O)N[C@H]2C(=O)N[C@H]3C(=O)N[C@H](C(=O)N[C@@H](C(=O)O)c4cc(O)cc(O)c4-c4cc3ccc4O)[C@H](O)c3ccc(c(Cl)c3)Oc3cc2cc(c3O[C@@H]2O[C@H](CO)[C@@H](O)[C@H](O)[C@H]2O[C@H]2C[C@](C)(N)C(O)[C@H](C)O2)Oc2ccc(cc2Cl)[C@H]1O` (stereo not given in full), the Potency result in assay [4] and in [5] was “inactive” each time.
Regarding `c1ccc2c(c1)Sc1ccccc1N2CCN1CCCC1`, the Potency entry in assay [6] was “inactive”.
As to `O=C(O)/C=C/c1ccccc1`, the Potency entry in assay [4] and in assay [5] was “inactive” each time.
Regarding `Cc1c(C)c2c(c(C)c1OC(=O)CCC(=O)O)CC[C@@](C)(CCC[C@H](C)CCC[C@H](C)CCCC(C)C)O2`, the Potency entry in assay [4] and in assay [5] was “inactive” throughout.
As for `CO/N=C(/C(=O)N[C@@H]1C(=O)N2C(C(=O)O)=C(COC(N)=O)CS[C@H]12)c1ccco1`, the Potency entry in assay [4] and in assay [5] was “inactive” throughout.
Regarding `O=C(OCc1ccccc1)c1cccnc1`, the Potency entry in assay [4] and in assay [5] was “inactive” in each case.
As to `Cc1cccc(Nc2ncccc2C(=O)O)c1C`, the Potency result in assay [4] and in [5] was “inactive” in each case.
Turning to `CC(C)C[C@H](NC(=O)[C@@H](COC(C)(C)C)NC(=O)[C@H](Cc1ccc(O)cc1)NC(=O)[C@H](CO)NC(=O)[C@H](Cc1c[nH]c2ccccc12)NC(=O)[C@H](Cc1cnc[nH]1)NC(=O)[C@@H]1CCC(=O)N1)C(=O)N[C@@H](CCCN=C(N)N)C(=O)N1CCC[C@H]1C(=O)NNC(N)=O`, the Potency result in [4] and in [5] was “inactive” throughout.
Take `CN(C)CCCSc1ccccc1NC(=O)/C=C/c1ccccc1`: the Potency entry in assay [4], in assay [6], in assay [10] and in assay [11] was “inactive” in each case. Also, the molecule was classed as inactive in assay [7], in [8], in assay [9], in [12] and in [13].
For the molecule `C=Cc1c(C)c2cc3nc(cc4[nH]c(cc5nc(cc1[nH]2)C(C)=C5CCC(=O)OC)c(CCC(=O)O)c4C)[C@@]1(C)C3=CC=C(C(=O)OC)[C@H]1C(=O)OC`, the Potency result in assay [4] and in assay [5] was “inactive” throughout.
As for `CC(=O)[C@@]1(O)CC[C@H]2[C@@H]3C=C(Cl)C4=CC(=O)[C@@H]5C[C@@H]5[C@]4(C)[C@H]3CC[C@@]21C`, the Potency result in [4] and in assay [5] was “inactive” each time.
For `CC(CN(C)C)CN1c2ccccc2Sc2ccc(C(F)(F)F)cc21` (stereo not given), in [6], the Potency entry was “inactive”.
As for `C(=C\c1ccncc1)/c1ccccc1`, the Potency entry in assay [4] and in [5] was “inactive” each time.
For the molecule `O=C1c2ccccc2C(=O)c2c1ccc(O)c2O`, the Potency result in assay [4], in [6], in assay [14] and in [10] was “inactive” in each case. Further, the outcome in assay [7], in assay [8], in assay [9], in assay [12] and in assay [13] was inactive.
For `CC(C)(C)CC(C)(C)c1cc(Cc2cc(C(C)(C)CC(C)(C)C)cc(-n3nc4ccccc4n3)c2O)c(O)c(-n2nc3ccccc3n2)c1`, the Potency result in assay [4] and in assay [5] was “inactive” in each case.
`C=CCOc1ccc(CC(=O)O)cc1Cl`: the Potency entry in assay [4] and in assay [5] was “inactive” each time.
With `CC[C@H]1OC(=O)[C@H](C)[C@@H](O[C@H]2C[C@@](C)(OC)[C@@H](O)[C@H](C)O2)C(C)[C@@H](O[C@@H]2O[C@H](C)C[C@H](N(C)C)[C@@H]2O)[C@](C)(OC)C[C@@H](C)C(=O)[C@H](C)[C@@H](O)[C@]1(C)O` (stereo not given in full), in assay [1], the parasite growth remaining, % of DMSO control (lower = more inhibition) was 35.4%. For the same molecule, the parasite growth, % of control (lower = inhibition) in assay [2] stood at 38.9%. The same molecule yielded a growth, % of control in assay [3] of 37.4%. Besides, the Potency result in assay [4] and in assay [5] was “inactive” in each case.
Take `CCCC(CCC)C(=O)OC1C[C@H]2CC[C@@H](C1)[N+]2(C)C` (stereo not given in full): the Potency entry in [6] and in assay [5] was “inactive” in each case.
As for `CC(C)[C@@H]1CC[C@@H](C)C[C@H]1OC(=O)c1ccccc1O`, the Potency result in [6] and in assay [5] was “inactive” throughout.
In the case of `CCCCCCCCCCCCCCCCCCCCCC(=O)Nc1ccn([C@@H]2O[C@H](CO)[C@@H](O)[C@@H]2O)c(=O)n1`, the Potency result in assay [6] and in [5] was “inactive” throughout.
Consider `Cc1ccc(S(=O)(=O)O)cc1C`, for which the Potency result in assay [6] and in [5] was “inactive” each time.
Regarding `CCCCC[C@H](O)/C=C/[C@H]1[C@H](O)CC(=O)[C@@H]1C/C=C\CCCC(=O)O`, the Potency result in assay [6] and in assay [5] was “inactive” in each case.
With `CC1=C(/C=C/C(C)=C/C=C/C(C)=C/C(=O)Oc2c(C)c(C)c3c(c2C)CC[C@@](C)(CCC[C@H](C)CCC[C@H](C)CCCC(C)C)O3)C(C)(C)CCC1`, the Potency entry in assay [6] and in assay [5] was “inactive” throughout.
With `NCCCC[C@H](N)C(=O)O`, the Potency result in assay [6] and in [5] was “inactive” each time.
As for `CC[C@H](C)[C@H](NC(=O)[C@H](Cc1ccccc1)NC(=O)[C@H](C)NC(=O)[C@H](CC(=O)O)NC(=O)[C@H](CCCCN)NC(=O)[C@H](CO)NC(=O)[C@@H]1CCCN1C(=O)[C@@H]1CCC(=O)N1)C(=O)NCC(=O)N[C@@H](CC(C)C)C(=O)N[C@@H](CCSC)C(N)=O` ([pGlu]PSKDAFIGLM-NH2), the Potency entry in assay [6] and in assay [5] was “inactive” in each case.
For `O=C(NCCNCC(O)COc1ccc(O)cc1)N1CCOCC1` (stereo not given), the Potency entry in assay [6] and in assay [5] was “inactive” in each case.
For `COc1ccc(C[C@H](C)NC[C@@H](O)c2ccc(O)c(NC=O)c2)cc1`, the Potency result in assay [6] and in [5] was “inactive” each time.
Regarding `C[C@@H]1O[C@@H]1P(=O)(O)O`, the Potency entry in [6] and in assay [5] was “inactive” throughout.
For `COC(=O)CC[C@H](N)C(=O)O`, the Potency result in [6] and in assay [5] was “inactive” throughout.
As to `NC(=O)c1cc[n+](CC2=C(C(=O)O)N3C(=O)[C@@H](NC(=O)C(c4ccccc4)S(=O)(=O)[O-])[C@H]3SC2)cc1` (stereo not given in full), the Potency result in assay [6] and in [5] was “inactive” each time.
